In PubChem BioAssay AID1159580 (chemical genetic matrix, 2015):
Values joined by “and” are separate entries in the source; they are usually repeats but may differ in a detail not shown here. Equal entries are not always repeated. About 2,000 (36%) of roughly 5,500 compounds were called active. Roughly 18% stayed inconclusive and do not appear here. Rule as the data show it: active = normalized growth mostly below about 0.91 (no sharp cut-off); inconclusive = no clear call, values can overlap the other calls; inactive = mostly above about 0.92. The list shows a part of the results.

Test: chemical genetic growth profiling, strain panel (AID 1159580);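 also: tested at 20 µM; growth read once vehicle control cultures reached saturation at 30 °C; 1 = growth at the plate median or of vehicle wells; lower values mean less growth of the strain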
Conditions: S. cerevisiae deletion strains, growth OD

Measured: normalized growth

O=C1OC(=O)C2C3CCC(O3)C12 (stereo not given)
1 (inactive) and 0.875 (active): locus YJL095W, strain BCK1, stronger effect = lower value
inactive: locus YAL013W, strain DEP1, stronger effect = lower value 1.03 | locus YAL021C, strain ccr4, stronger effect = lower value 1.02 | locus YAL026C, strain drs2, stronger effect = lower value 1.02 | locus YAL030W, strain snc1, stronger effect = lower value 1.03 | locus YAL040C, strain CLN3, stronger effect = lower value 1 | locus YBL061C, strain skt5, stronger effect = lower value 1.01 | locus YBR009C, strain hhf1, stronger effect = lower value 1 | locus YBR021W, strain FUR4, stronger effect = lower value 0.947 | locus YBR023C, strain chs3, stronger effect = lower value 1.02 | locus YBR171W, strain sec66, stronger effect = lower value 1.02 | locus YBR229C, strain ROT2, stronger effect = lower value 1 | locus YBR231C, strain swc5, stronger effect = lower value 1 | locus YBR279W, strain paf1, stronger effect = lower value 1 | locus YCL011C, strain gbp2, stronger effect = lower value 1.01 | locus YCL016C, strain dcc1, stronger effect = lower value 1.03 | locus YCL029C, strain bik1, stronger effect = lower value 0.966 | locus YCL061C, strain MRC1 (second series), stronger effect = lower value 1 | locus YCL069W, strain vba3, stronger effect = lower value 0.994 | locus YCR088W, strain abp1, stronger effect = lower value 1.01 | locus YDL005C, strain med2, stronger effect = lower value 1.01 | locus YDL035C, strain GPR1, stronger effect = lower value 1.01 | locus YDL040C, strain nat1, stronger effect = lower value 1 | locus YDL074C, strain BRE1, stronger effect = lower value 1.01 | locus YDL101C, strain DUN1, stronger effect = lower value 1.01 | locus YDL134C, strain PPH21, stronger effect = lower value 1.02 | locus YDL185W, strain tfp1, stronger effect = lower value 0.937 | locus YDL192W, strain arf1, stronger effect = lower value 0.977 | locus YDR001C, strain nth1, stronger effect = lower value 1 | locus YDR069C, strain doa4, stronger effect = lower value 1.01 | locus YDR101C, strain arx1, stronger effect = lower value 0.982 | locus YDR137W, strain rgp1, stronger effect = lower value 1.06 | locus YDR150W, strain NUM1, stronger effect = lower value 1.03 and 1 | locus YDR159W, strain sac3, stronger effect = lower value 0.98 | locus YDR162C, strain NBP2, stronger effect = lower value 0.987 | locus YDR195W, strain ref2 0.975 | locus YDR297W, strain sur2, stronger effect = lower value 0.998 | locus YDR318W, strain mcm21, stronger effect = lower value 0.981 | locus YDR334W, strain swr1, stronger effect = lower value 0.992 | locus YDR335W, strain msn5, stronger effect = lower value 1.02 | locus YDR363W, strain ESC2, stronger effect = lower value 1.03 | locus YDR388W, stronger effect = lower value 0.956 | locus YDR392W, strain spt3, stronger effect = lower value 1.09 | locus YDR502C, strain sam2, stronger effect = lower value 0.966 | locus YEL003W, strain gim4, stronger effect = lower value 1.01 | locus YEL037C, strain rad23, stronger effect = lower value 1.02 | locus YEL061C, strain CIN8 (second series), stronger effect = lower value 1 | locus YEL061C, strain CIN8, stronger effect = lower value 1.02 | locus YER002W, strain NOP16, stronger effect = lower value 1.02 | locus YER015W, strain faa2, stronger effect = lower value 1.01 | locus YER016W, strain bim1, stronger effect = lower value 1.01 | locus YER110C, stronger effect = lower value 0.97 | locus YER111C, strain swi4, stronger effect = lower value 1.02 | locus YER155C, strain BEM2 (second series), stronger effect = lower value 1.02 | locus YER155C, strain BEM2, stronger effect = lower value 1.02 | locus YER167W, strain BCK2, stronger effect = lower value 1 | locus YFR010W, strain ubp6, stronger effect = lower value 0.967 | locus YGL078C, strain dbp3, stronger effect = lower value 0.98 | locus YGL086W, strain mad1, stronger effect = lower value 0.995 | locus YGL167C, strain pmr1, stronger effect = lower value 1.01 | locus YGL173C, strain kem1, stronger effect = lower value 1 | locus YGL227W, strain vid30, stronger effect = lower value 0.996 | locus YGL240W, strain doc1, stronger effect = lower value 0.981 | locus YGL248W, strain PDE1, stronger effect = lower value 1.01 | locus YGL253W, strain hxk2, stronger effect = lower value 1.03 | locus YGR078C, strain PAC10, stronger effect = lower value 1.03 | locus YGR135W, strain pre9, stronger effect = lower value 0.967 | locus YGR229C, strain SMI1, stronger effect = lower value 1.02 | locus YGR252W, strain gcn5, stronger effect = lower value 0.982 | locus YHR013C, strain ard1, stronger effect = lower value 1.05 | locus YHR027C, strain rpn1, stronger effect = lower value 1.04 | locus YHR030C, strain SLT2, stronger effect = lower value 1.01 and 0.877 | locus YHR079C, strain IRE1 (second series), stronger effect = lower value 0.98 | locus YHR079C, strain IRE1, stronger effect = lower value 0.919 | locus YHR094C, strain hxt1, stronger effect = lower value 0.98 | locus YHR129C, strain ARP1, stronger effect = lower value 1.03 | locus YHR142W, strain chs7, stronger effect = lower value 1.04 | locus YHR200W, strain rpn10, stronger effect = lower value 0.977 | locus YIL066C, strain RNR3, stronger effect = lower value 1.02 | locus YIL073C, strain SPO22, stronger effect = lower value 1.02 | locus YIL125W, strain kgd1, stronger effect = lower value 0.973 | locus YIR030C, strain dcg1, stronger effect = lower value 0.985 | locus YJL092W, strain hpr5, stronger effect = lower value 1.01 | locus YJL095W, strain BCK1 (second series), stronger effect = lower value 1.01 | locus YJL115W, strain asf1, stronger effect = lower value 1 | locus YJL129C, strain trk1, stronger effect = lower value 1.03 | locus YJL134W, strain LCB3, stronger effect = lower value 1.01 | locus YJL154C, strain vps35, stronger effect = lower value 0.999 | locus YJL164C, strain tpk1, stronger effect = lower value 1 | locus YJL166W, strain qcr8, stronger effect = lower value 0.99 | locus YJL168C, strain set2, stronger effect = lower value 0.984 | locus YJL187C, strain SWE1 (second series), stronger effect = lower value 1.01 | locus YJR043C, strain POL32, stronger effect = lower value 1 | locus YJR066W, strain TOR1, stronger effect = lower value 0.872 | locus YJR075W, strain HOC1, stronger effect = lower value 1.02
